Sampled rows, rich in hits. Any-hit rate of the full collection: about 3.5%.
GPR151 activ: activators of human GPR151 | 650,000 compounds, 1% hits | Q8TDV0 | PathHunter beta-arrestin GPR151 cells, luminescence | activation, % at 11.2 µM | AID 1508602; in the data active means activation above about 4.9%;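 further: 0% = median of compound wells and 100% = cells with positive control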
Target sequence (Q8TDV0 whole entry, looked up): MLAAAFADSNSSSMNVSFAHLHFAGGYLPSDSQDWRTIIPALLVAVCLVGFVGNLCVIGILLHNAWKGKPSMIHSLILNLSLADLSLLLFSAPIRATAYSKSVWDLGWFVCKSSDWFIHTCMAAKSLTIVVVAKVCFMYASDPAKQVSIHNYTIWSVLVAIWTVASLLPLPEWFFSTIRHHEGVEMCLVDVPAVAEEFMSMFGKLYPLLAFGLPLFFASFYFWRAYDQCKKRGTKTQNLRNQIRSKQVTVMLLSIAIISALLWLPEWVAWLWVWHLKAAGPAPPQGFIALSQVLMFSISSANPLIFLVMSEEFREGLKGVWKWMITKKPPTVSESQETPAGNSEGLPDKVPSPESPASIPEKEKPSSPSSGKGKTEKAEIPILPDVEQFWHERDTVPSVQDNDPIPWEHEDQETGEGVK
FBW7 activator: activators of human E3 ligase FBW7; Q969H0; AlphaScreen FBW7–phospho-cyclin E peptide binding, activator screen; normalized activity (activation), % at 26.1 µM; 650,000 compounds, 0.13% hits; in the data active means normalized activity above about 1.9%;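 further: purified mutant Fbw7 with reduced substrate affinity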
TEAD-YAP inh: TEAD-YAP interaction inhibition; 640,000 compounds, 1.4% hits; inhibition, % at 9.12 µM; HEK-TIYL cells, TEAD-Gal4/YAP UAS-luciferase luminescence; in the data active means inhibition above about 32%;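 further: 0% = median of test compound wells and 100% = reference inhibitor wells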
MITF inh: human MITF inhibition, primary screen; O75030; AlphaScreen MITF homodimerization, bead proximity signal; inhibition, % at 2.6 µM; 650,000 compounds, 0.91% hits; AID 1259374; in the data active means inhibition above about 50%;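 further: 0% = vehicle wells with protein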
GPR151 conf act: confirmation of human GPR151 activators; shares compounds with GPR151 activ; GPR151 PathHunter beta-arrestin cells, luminescence, 90 min; % of EA-reagent control over plate median; activation, % at 11.2 µM; 6,700 tested, under 10 active;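 active means mean percent activation across replicates above the confirmation screen cutoff of 4.91%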
GPR119 ag: counter-screen for GPR151 activators: effect on human GPR119; activation, % at 11.2 µM; GPR119 PathHunter beta-arrestin cells, luminescence, 90 min; 0 = compound-well median, 100 = enzyme-acceptor control; 6,700 compounds, 0.3% hits; shares compounds with GPR151 activ;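 active means mean percent activation in the counterscreen above 29.09%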;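 further: counterscreen on off-target GPR119 to flag nonselective hits from the GPR151 activator screen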
The depositor's hits bear a star; . = no result shown; ! = not confirmed by another sample.

SMILES | GPR151 activ | FBW7 activator | TEAD-YAP inh | MITF inh | GPR151 conf act | GPR119 ag
Cc1ccc(C2C3C(=O)N(C)C(=O)C3ON2c2ccccc2)cc1 (centres undefined) | 9.3* | 0 | -3 | 4 | 0 | -4
COc1cc(C(=O)Oc2ccc3c(=O)c(Oc4cc(C)cc(C)c4)coc3c2)cc(OC)c1OC | 1 | 0 | 2 | 3 | . | .
CCCCN(c1ccccc1)c1ncnc(N)c1[N+](=O)[O-] | -2 | 0 | 28 | -7 | . | .
NC(=O)C1(N2CCCCC2)CCN(C(=S)Nc2ccc(F)cc2)CC1 | -1 | 0 | 13 | 2 | . | .
CCn1c(=O)c(C(=O)NNC(=O)c2ccc([N+](=O)[O-])cc2)c(O)c2ccccc21 | 21* | 0 | 0 | 7 | 0 | -6
CC1(C)NC(=O)N(CCOc2ccc(OCc3ccccc3)cc2)C1=O | 7.2* | 0 | -1 | 6 | 0 | -17
COCCN(Cc1ccccn1)C(Cc1ccccc1)C1CCN(Cc2cnn(C)c2)CC1 (centres undefined) | -1 | 0 | -2 | -2 | . | .
C=CCc1ccc(OCCOc2cccc(-c3nc4sc5c(c4c(=O)[nH]3)CCCC5)c2)c(OC)c1 | -1 | 0 | 6 | 4 | . | .
COc1ccc(OC)c(C2NC(=O)NC(C)=C2C(=O)Nc2ccccc2OC)c1 (centres undefined) | 2 | 0 | -3 | -9 | . | .
COc1ccc(C(=O)NC2CCN(C)CC2)cc1 | 0 | 0 | 3 | 3 | . | .
O=C(CSc1nnnn1-c1ccccc1)Nc1ccc(OC(F)(F)F)cc1 | 7.7* | 0 | 6 | 12 | 0 | 5
O=C(Nc1ccc(Nc2cc(-n3ccnc3)ncn2)cc1)C(c1ccccc1)c1ccccc1 | 1 | 0 | 28 | 21 | . | .
Cc1ccc(NC(=O)COc2ccc(C(C)C)cc2)cc1 | 6.4* | 0 | 9 | 9 | 0 | -7
Cc1ccc(C)c(CN2CCN3C(=O)[C@H](C(C)C)NC(=O)[C@H]3C2)c1 | 0 | 0 | -1 | 3 | . | .
CC1=C(c2ccc(C)cc2)S(=O)(=O)N=C1Nc1ccc(Br)cc1F | 8.7* | 0 | -6 | 1 | 2 | 8
O=C(CCc1nnc(COc2ccccc2)o1)NCc1nc2ccccc2s1 | 5.1* | 0 | -1 | 9 | 1 | 6
Cc1ccc(N2C(=O)c3ccc([N+](=O)[O-])cc3C2=O)cc1Cl | 0 | 0 | 14 | 6 | . | .
COC(=O)C1=C(O)/C(=C/c2cc(C)n(-c3cc(C)ccc3C)c2C)N=C1C | 5.2* | 0 | 9 | -9 | -1 | -8
Cc1ccc(-c2nc3cc(NC(=O)c4cccnc4)ccc3o2)cc1Cl | 2 | 0 | -5 | 8 | . | .
COC(=O)C1=CN(Cc2ccc(F)cc2)C=C(C(=O)OC)C1c1cccc(O)c1 | 5.2* | 0 | 2 | 3 | 0 | 10
O=C(NCC(c1ccco1)N1CCOCC1)c1ccc(F)cc1 (centres undefined) | 5.4* | 0 | -5 | -10 | 0 | 7
C#CCOc1cc(OC)c(OC)c(OC)c1 | 5.6* | 0 | 2 | 8 | -1 | -5
COc1ccc(S(=O)(=O)NCCc2csc3nc(-c4ccc(F)cc4)nn23)cc1 | 1 | 0 | -6 | 3 | . | .
CCCNC(=O)c1cccc(-c2ccc(OC)cc2)n1 | -3 | 0 | -2 | 15 | . | .
Cn1nc(C(=O)NCc2ccc(F)cc2)c2c1-c1ccccc1OC2 | 12* | 0 | -10 | -6 | 1 | -1
SMILES | GPR151 activ | FBW7 activator | TEAD-YAP inh | MITF inh | GPR151 conf act | GPR119 ag
Cc1cc(C=C2C(=O)N(C)C(=S)N(C)C2=O)c(C)n1-c1cccc(F)c1 | 2 | 0 | -10 | -6 | . | .
Cc1ccsc1/C=N/NC(=O)CNC(=O)c1cccs1 | -1 | 0 | 7 | 8 | . | .
COc1cc2nc(C)[nH]c2cc1OC | -1 | 0 | -1 | 2 | . | .
O=C1Cc2ccccc2N1c1ccccc1 | 9.9* | 1 | 0 | -6 | 1 | 5
C=CCn1c(SCc2ccc(OC)c([N+](=O)[O-])c2)nnc1-c1cccc(Br)c1 | 5.0* | 0 | -8 | -18 | 0 | -4
CCOC(=O)c1nc(N)nc(Nc2ccccc2)n1 | 11* | -1 | 9 | 15 | 0 | 1
Cc1cccc(/C=N/NC(=O)c2ccc(F)cc2)n1 | 1 | 0 | -30 | 1 | . | .
Cc1ccc(C2(C)NC(=O)N(CC(=O)NC(N)=O)C2=O)cc1 (centres undefined) | 0 | 0 | 8 | 4 | . | .
O=S(=O)(c1ccc(F)cc1)N1CCSCC1 | 5.8* | 0 | -6 | -7 | 1 | 12
Cn1c(=O)[nH]c(=O)c2c1nc(NCc1ccccc1)n2Cc1ccc(Cl)cc1 | 6.7* | 0 | 0 | 0 | 1 | -3
CCCCC(C(=O)O)N1C(=O)/C(=C\c2ccc(C)o2)SC1=S (centres undefined) | 0 | -1 | 7 | 26 | . | .
CCOC(=O)c1ccc(NC(=S)Nc2ccsc2C(=O)OC)cc1 | 5.7* | 0 | -11 | -2 | 0 | -14
O=C(CN1C(=O)N/C(=C\c2ccc(N3CCCCC3)cc2)C1=O)Nc1ccccc1F | 3 | 0 | -19 | -5 | . | .
Cc1nc2ccc(Br)cc2c(Cl)c1CCC(=O)O | 8.9* | 0 | 6 | 1 | 1 | 13
O=C(O)CN1C(=O)/C(=c2\sc3nc(-c4cccc(Cl)c4)nn3c2=O)c2ccccc21 | 1 | 0 | -3 | -19 | . | .
COC(=O)c1ccc(COC(=O)c2ccc(OCc3c(C)noc3C)c(OC)c2)cc1 | 0 | 0 | -26 | 1 | . | .
Cc1cc(C)c2c(N)c(C(=O)Nc3ccccc3)sc2n1 | 0 | 0 | -11 | -10 | . | .
CCOCCCNC(=O)c1cc([N+](=O)[O-])ccc1Cl | 23* | 0 | 6 | 10 | 1 | -4
Cn1nnc2cc(NC(=O)NCc3ccccc3)ccc21 | 6.3* | 0 | -9 | 10 | 0 | -3
Cc1cccc(-n2nnnc2SCC(=O)NN2C(=O)NC(C)(c3ccccc3)C2=O)c1 (centres undefined) | 6.9* | 0 | 8 | -8 | 1 | 12
O=C(CCN1C(=O)S/C(=C\c2ccc(Cl)cc2)C1=O)Nc1ccc(C(=O)O)cc1 | 6.9* | 0 | 1 | 16 | 0 | -7
O=C(c1ccc(Cl)cc1)c1cc(NC(=O)c2cc(Br)cc(Br)c2O)ccc1Oc1ccc(Cl)cc1 | 9.6* | 0 | 1 | -12 | 1 | -4

High-throughput results deposited in PubChem BioAssay by The Scripps Research Institute Molecular Screening Center.
